Results on 39 compounds are retold here after PubChem BioAssay AID504336 (NMMLSC, 2011).

Unmarked numbers belong to inactive results.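 The calls were made as follows: active = compounds whose GFP signal falls below 65% of the DMSO control level; inconclusive = fewer than 70 yeast cells counted in the well; inactive = the rest.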

This assay is described as follows: TOR branch reporter RPL19A-GFP response – cell-based, S. cerevisiae, third cherry pick, flow cytometry, confirmation (AID 504336).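 Also: median GFP fluorescence of all gated yeast cells by flow cytometry; ratio of well median fluorescence to plate mean of DMSO wells with DMSO = 100%.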 The note with it: S. cerevisiae RPL19A-GFP strain, 3 h, at 10 µM, active compounds read low.
On to `CCN(CC)C(=O)Oc1cc(=O)n(C)c2ccccc12`, for which the GFP response relative to DMSO was 99.8%.

For `Cc1ccc(Nc2cc(=O)[nH]c(=O)[nH]2)cc1Cl`, the GFP response relative to DMSO was 100%.

Take `Cc1cccc(C)c1Nc1ncnc(N)c1[N+](=O)[O-]`: the GFP response relative to DMSO was 98.5%.

On to `Cc1ccc(-c2cc(C(F)F)nc(S(C)(=O)=O)n2)cc1`, for which the GFP response relative to DMSO was 96.2%.

With `Cc1ccc(C)c(Nc2ncnc(N)c2[N+](=O)[O-])c1`, the GFP response relative to DMSO is 99.3%.

In the case of `COCCCNc1nc(N)c([N+](=O)[O-])c(Nc2cc(OC)ccc2OC)n1`, the GFP response relative to DMSO was 101%.

For `O=C(Nc1ccc(-c2nc3ccccc3o2)cc1)c1cccnc1`, the GFP response relative to DMSO was 101%.

`COc1ccc(N/C(C)=C/C(=O)c2ccccc2)cc1`: the GFP response relative to DMSO was 102%.

In the case of `CS(=O)(=O)c1nc(-c2ccc(F)cc2)cc(C(F)(F)F)n1`, the GFP response relative to DMSO was 97.8%.

Turning to `CCC(C)Nc1nc(N)c([N+](=O)[O-])c(Nc2ccccc2OC)n1` (centres undefined), the GFP response relative to DMSO was 105%.

Take `COCCNc1nc(N)c([N+](=O)[O-])c(Nc2ccc(F)cc2)n1`: the GFP response relative to DMSO was 100%.

Take `OCCN1CCN(c2ncnc3ccc(Br)cc23)CC1`: the GFP response relative to DMSO was 102%.

With `CS(=O)(=O)Oc1ccc(Br)c2cccnc12`, the GFP response relative to DMSO is 99.3%.

As for `C/C(=N\NC(=O)c1ccccc1)c1ccccc1F`, the GFP response relative to DMSO was 98.3%.

Regarding `Nc1ncnc(Nc2cc(Cl)cc(Cl)c2)c1[N+](=O)[O-]`, the GFP response relative to DMSO is 102%.

With `CC(=O)Nn1cnc2c(c1=O)C1(CCCCC1)Cc1ccccc1-2`, the GFP response relative to DMSO is 99.1%.

Consider `Cc1ccc2c(Cl)cc(Cl)c(OCC(=O)O)c2n1`, for which the GFP response relative to DMSO is 104%.

Consider `Cn1c(=O)c2c(n3cnnc13)-c1ccccc1CC21CCCC1`, for which the GFP response relative to DMSO was 102%.

For `Oc1c(Br)cc(Br)c2cccnc12`, the GFP response relative to DMSO is 88.3%.

For the compound `CSc1nc(Nc2ccc(Cl)cc2)c(C#N)c(=O)[nH]1`, the GFP response relative to DMSO is 98.3%.

For the compound `COc1ccc(N/C=C/C(=O)c2ccc(Cl)cc2)cc1`, the GFP response relative to DMSO was 102%.

On to `Oc1ccc(F)c2cccnc12`, for which the GFP response relative to DMSO was 101%.

With `COc1ccc(NC(=O)ON=C2c3ccccc3-c3ccccc32)cc1`, the GFP response relative to DMSO was 107%.

For the compound `COc1ccc(OC)c(Nc2nc(NCCC(C)C)nc(N)c2[N+](=O)[O-])c1`, the GFP response relative to DMSO was 103%.

In the case of `Oc1c(Cl)cc(Cl)c2cccnc12`, the GFP response relative to DMSO was 81.6%.

Turning to `Cc1ccc(C(=O)/C=C/Nc2cccc(O)c2)cc1`, the GFP response relative to DMSO is 101%.

Take `Cc1ccc(NC(=O)O/N=C2\CCCCC2c2ccc([N+](=O)[O-])cc2[N+](=O)[O-])cc1` (centres undefined): the GFP response relative to DMSO is 102%.

For the compound `OCCNc1ncnc2ccc(Br)cc12`, the GFP response relative to DMSO is 99.8%.

For the compound `O=C(O)c1ccc(C=NNC(=O)c2cccc3ccccc23)cc1`, the GFP response relative to DMSO is 97.2%.

As for `Cn1cccc1C(=O)Nc1nc(-c2ccccn2)cs1`, the GFP response relative to DMSO is 102%.

As to `CC(C)Nc1ncnc2ccc(Br)cc12`, the GFP response relative to DMSO was 97.8%.

Consider `COc1cccc2c(O)cc(=O)n(C)c12`, for which the GFP response relative to DMSO was 99.6%.

In the case of `O=C(O)CCS(=O)(=O)c1nc(-c2cccs2)cc(C(F)(F)F)n1`, the GFP response relative to DMSO was 97%.

As to `CC1=CN2C(=N)/C(=C/c3ccc([N+](=O)[O-])o3)C(=O)N=C2S1`, the GFP response relative to DMSO is 240%.

As for `CCCOCc1ccc(O)c2ncccc12`, the GFP response relative to DMSO was 101%.

In the case of `O=C(O)c1ccc2cccc(O)c2n1`, the GFP response relative to DMSO is 102%.

With `CN1CCN(C(=O)c2cc(COc3ccc(F)cc3Cl)on2)CC1c1ccccc1` (centres undefined), the GFP response relative to DMSO is 100%.

As for `COC1=C/C(=C/c2c(N)n3cc(C)sc3nc2=O)C=CC1=O`, the GFP response relative to DMSO is 103%.

`O=C(N/N=C/c1ccccc1O)c1cccc2ccccc12`: the GFP response relative to DMSO was 97%.
